# Test results as given in PubChem BioAssay (NCI).
# This is part of a sample that, as a whole, favours compounds with a hit. Of some 83,000 tested, about 20% had one in any assay.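 96-well plates, one dose, 48 hours. Percent growth reported; active if below 10.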 Values without a mark were called inactive. Active and inactive are the calls of the source.
# System: MCF7 breast
# Test: NCI-60 one-dose screen, 48 h (100 = growth as untreated, 0 = no growth, -100 = all killed)
# Conditions: 10 µM unless noted
row,SMILES,growth
1,COc1cccc(-c2nc3sccn3c2-c2ccnc(NCCCNS(=O)(=O)c3c(Cl)cccc3Cl)c2)c1,65.8%
2,Cc1nc2c3c(-c4ccccc4)c(-c4ccccc4)oc3ncn2n1,101%
3,C=CC(=O)Nc1cccc(-c2nc(SC)nc(NCc3ccccc3)c2C#N)c1,47.2%
4,N#Cc1c(N)n(CCNC(=O)c2ccccc2)c2nc3ccccc3nc12,109%
5,C=C(C)[C@@H]1CC[C@]2(C(=O)OC)CC[C@]3(C)[C@H](CC[C@@H]4[C@@]5(C)C/C(=C/c6cccc(I)c6)C(=O)C(C)(C)[C@@H]5CC[C@]43C)[C@@H]12,89.2%
6,COc1cc(/C=C/c2cc(O)c3cc(C(C)=O)c(=O)oc3c2)cc2c1O[C@]1(C)CC[C@@H](O)C(C)(C)[C@H]1C2,5.64% (active)
7,COc1cc(/C=C/C(=O)c2ccc(O)c(CN3CCN(c4cc5c(cc4F)c(=O)c(C(=O)O)cn5C4CC4)CC3)c2)cc(OC)c1OC,18.6%
8,C=CCSSc1ncnc2c1ncn2C1OC(CO)C(O)C1O (stereo unspecified),4.74% (active)
9,COc1cc2nc(N3CCCC3)nc(NCc3ccccc3)c2cc1OC,29.4%
10,CSc1nc(NCCN2CCOCC2)c(C#N)c(-c2cccc([N+](=O)[O-])c2)n1,89.4%
11,N#CCCN=Nc1c(O)[nH]c2ccc([N+](=O)[O-])cc12,86.8%
12,COc1cc2nc(N3CCCC3)nc(Nc3ccccc3)c2cc1OC,-71.6% (active)
13,Nc1nc2ncc(CCNc3ccc(C(=O)O)cc3)nc2c(=O)[nH]1,110%
14,CCCN1CCN(c2ccc3nc(-c4ccc5nc(-c6ccc(OCC)cc6)[nH]c5c4)[nH]c3c2)CC1,-69.7% (active)
15,COc1ccc(Nc2nc(SC)nc(-c3cccc([N+](=O)[O-])c3)c2C#N)cc1,66.7%
16,O=C1CC(=NCC(=O)n2c(-c3ccccc3)nc3ccccc32)NN1,72.7%
17,CC(C)(O)c1cn(CCCCN2C(=O)C(=O)c3ccccc32)nn1,93.9%
18,COc1ccc(/C=C/C(=O)c2ccc(O)c(CN3CCN(c4cc5c(cc4F)c(=O)c(C(=O)O)cn5C4CC4)CC3)c2)cc1,8.68% (active)
19,O=S(=O)(Nc1ccc(OC(F)F)cc1)c1ccc(-c2cnc(C3CC3)o2)cc1,39.1%
20,N#C/C(=C\c1ccc(-c2cc(C(F)(F)F)ccc2Cl)o1)c1nc(-c2ccco2)cs1,45.3%
21,O=C(O)c1ccc(N=CC(=O)c2ccc(-c3ccccc3)cc2)cc1,97.6%
22,COc1cccc(-c2nn(C(C)(C)C)cc2-c2ccnc(NCCCNS(=O)(=O)c3ccc(C)cc3)c2)c1,102%
23,N#Cc1c(-c2ccc(Cl)cc2)nc(N/N=C/c2cccc(Br)c2)nc1N1CCOCC1,72.5%
24,COc1ccc(-c2nc3ccc(-c4nc5ccc(N6CCN(c7ccncc7)CC6)cc5[nH]4)cc3[nH]2)cc1OC,12.3%
25,CSc1nc(NCc2ccccc2)c(C#N)c(-c2cccc([N+](=O)[O-])c2)n1,91.8%
26,O=C(/C=C/c1cccc(Cl)c1)c1ccc(O)c(CN2CCN(c3cc4c(cc3F)c(=O)c(C(=O)O)cn4C3CC3)CC2)c1,28.3%
27,CC1(C)CC[C@]2(C(=O)Nc3ccccn3)CC[C@]3(C)C(=CC[C@@H]4[C@@]5(C)C/C(=C/c6cccnc6)C(=O)C(C)(C)[C@@H]5CC[C@]43C)[C@H]2C1,11.4%
28,COC(=O)[C@]12CCC(C)(C)C[C@H]1[C@H]1C(=O)C[C@@H]3[C@@]4(C)c5c([nH]c6ccccc6c5=O)C(C)(C)[C@@H]4CC[C@@]3(C)[C@]1(C)CC2,44.5%
29,CCC(=O)c1ccc(Cl)s1,97.8%
30,Cn1c(=O)c2c(nc3n(-c4ccc(Cl)cc4Cl)c(Sc4nc(-c5ccccc5)c(C#N)c(=O)[nH]4)cn23)n(C)c1=O,52.1%

# System: HCT-116 colon
# Test: as above
# Conditions: 10 µM unless noted
row,SMILES,growth
1,COc1cccc(-c2nc3sccn3c2-c2ccnc(NCCCNS(=O)(=O)c3c(Cl)cccc3Cl)c2)c1,52.6%
2,CC1=NN(c2nc(-c3ccc(Cl)cc3)c(C#N)c(N3CCOCC3)n2)C(=O)C1,94.3%
3,Cc1nc2c3c(-c4ccccc4)c(-c4ccccc4)oc3ncn2n1,88.5%
4,C=CC(=O)Nc1cccc(-c2nc(SC)nc(NCc3ccccc3)c2C#N)c1,55.1%
5,N#Cc1c(N)n(CCNC(=O)c2ccccc2)c2nc3ccccc3nc12,102%
6,C=C(C)[C@@H]1CC[C@]2(C(=O)OC)CC[C@]3(C)[C@H](CC[C@@H]4[C@@]5(C)C/C(=C/c6cccc(I)c6)C(=O)C(C)(C)[C@@H]5CC[C@]43C)[C@@H]12,95.4%
7,COc1cc(/C=C/c2cc(O)c3cc(C(C)=O)c(=O)oc3c2)cc2c1O[C@]1(C)CC[C@@H](O)C(C)(C)[C@H]1C2,44.2%
8,CCCOc1ccc2nc(NC(=O)OC)[nH]c2c1,9.34% (active)
9,COc1cc(/C=C/C(=O)c2ccc(O)c(CN3CCN(c4cc5c(cc4F)c(=O)c(C(=O)O)cn5C4CC4)CC3)c2)cc(OC)c1OC,7.72% (active)
10,C=CCSSc1ncnc2c1ncn2C1OC(CO)C(O)C1O (stereo unspecified),22.4%
11,COc1cc2nc(N3CCCC3)nc(NCc3ccccc3)c2cc1OC,28.2%
12,CC[C@H]1OC(=O)[C@H](C)[C@@H](O[C@H]2C[C@@](C)(OC)[C@@H](O)[C@H](C)O2)[C@H](C)[C@@H](O[C@@H]2O[C@H](C)C[C@H](N(C)C)[C@H]2O)[C@](C)(O)C[C@H](C)CN(C)[C@H](C)[C@@H](O)[C@]1(C)O,90.3%
13,CSc1nc(NCCN2CCOCC2)c(C#N)c(-c2cccc([N+](=O)[O-])c2)n1,98.8%
14,CC(C)c1c(C(=O)c2ccccc2)c(-c2ccccc2)c(-c2ccc(F)cc2)n1CC[C@@H](O)C[C@@H](O)CC(=O)O,47.4%
15,N#CCCN=Nc1c(O)[nH]c2ccc([N+](=O)[O-])cc12,96.5%
16,CC[C@@H]1O[C@H](O[C@@H](c2cnc[nH]2)[C@H](NC(=O)c2nc([C@H](CC(N)=O)NC[C@@H](N)C(N)=O)nc(N)c2C)C(=O)N[C@H](C)[C@H](O)[C@H](C)C(=O)N[C@@H](C(=O)NCCc2nc(-c3nc(C(=O)NCCCCN=C(N)N)cs3)cs2)[C@@H](C)O)[C@H](O[C@@H]2O[C@H](CO)[C@H](O)[C@H](OC(N)=O)[C@@H]2O)[C@H](C)[C@@H]1C,37%

row,SMILES,growth
1,COc1cc2nc(N3CCCC3)nc(Nc3ccccc3)c2cc1OC,-79.4% (active)
2,Nc1nc2ncc(CCNc3ccc(C(=O)O)cc3)nc2c(=O)[nH]1,104%
3,CCCN1CCN(c2ccc3nc(-c4ccc5nc(-c6ccc(OCC)cc6)[nH]c5c4)[nH]c3c2)CC1,-89.8% (active)
4,COc1ccc(Nc2nc(SC)nc(-c3cccc([N+](=O)[O-])c3)c2C#N)cc1,15.8%
5,CCCCCCCCCCCCC[N+](C)(C)Cc1ccccc1,-89.9% (active)
6,COc1ccc(/C=C/C(=O)c2ccc(O)c(CN3CCN(c4cc5c(cc4F)c(=O)c(C(=O)O)cn5C4CC4)CC3)c2)cc1,9.41% (active)
7,O=S(=O)(Nc1ccc(OC(F)F)cc1)c1ccc(-c2cnc(C3CC3)o2)cc1,65.4%
8,N#C/C(=C\c1ccc(-c2cc(C(F)(F)F)ccc2Cl)o1)c1nc(-c2ccco2)cs1,104%
9,O=C(O)c1ccc(N=CC(=O)c2ccc(-c3ccccc3)cc2)cc1,97.9%
10,N#Cc1c(-c2ccc(Cl)cc2)nc(N/N=C/c2cccc(Br)c2)nc1N1CCOCC1,61.5%
11,COc1ccc(-c2nc3ccc(-c4nc5ccc(N6CCN(c7ccncc7)CC6)cc5[nH]4)cc3[nH]2)cc1OC,17.8%
12,CSc1nc(NCc2ccccc2)c(C#N)c(-c2cccc([N+](=O)[O-])c2)n1,87.1%
13,O=C(/C=C/c1cccc(Cl)c1)c1ccc(O)c(CN2CCN(c3cc4c(cc3F)c(=O)c(C(=O)O)cn4C3CC3)CC2)c1,6.6% (active)
14,CC1=CC(=NN=c2cc(C)n([O-])c(C)c2)C=C(C)[N+]1=O,83.1%
15,Cn1c(=O)c2c(nc3n(-c4ccc(Cl)cc4Cl)c(Sc4nc(-c5ccccc5)c(C#N)c(=O)[nH]4)cn23)n(C)c1=O,18.6%
